In PubChem BioAssay (EPA / NIEHS):
Inconclusive results are not listed. Calls of active or inactive are those of the source. How the source made its calls: active means hit-call score of the fitted dose curve at least 0.9, where 1 is the maximum; inconclusive means response in the unintended direction; inactive means score below 0.9.

experiment: NVS_GPCR_bNPY_NonSelective: NovaScreen (NVS) G Protein-Coupled Receptor Assay for bovine Neuropeptide Y (NPY) Receptor, Non-selective Binding (AID 2283245)
In short: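 Bovine hippocampal membranes incubated 1 hour with radioligand and test chemical. Bound ligand measured by filter-based scintillation counting. Single-concentration screen at 25 uM in duplicate, then concentration-response up to 50 uM.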

AC50, active:
CN(C)c1ccc(C(=C2C=CC(=[N+](C)C)C=C2)c2ccc(N(C)C)cc2)cc1 11.2 µM, COc1ccc2cc(S(=O)(=O)N[C@H](CC(=O)N[C@H](Cc3ccc(CN4[C@H](C)CCC[C@@H]4C)cc3)C(=O)N(C)C(C)C)c3ccc4c(c3)OCO4)ccc2c1 10.7 µM, CCOC(=O)O[C@H](C)OC(=O)c1ccc2c(c1)cc(C(=O)NC1CCN(C(C)C)CC1)n2Cc1cc(-c2ccc(Cl)s2)on1 23.6 µM, CN(C)C(=O)C1(N2CCCCC2)CCN(CC[C@@]2(c3ccc(Cl)c(Cl)c3)CN(C(=O)c3ccccc3)CCO2)CC1 15.1 µM, NCc1cccc(C2CCN(C(=O)c3ccc(C#Cc4ccccc4F)o3)CC2)c1 25 µM

outcome, inactive:
CCCCCCCCCCCC[N+](C)(C)C, CCN(Cc1cccnc1)C(=O)c1cccc(Cl)c1[C@]1(C)C(=O)N(Cc2ccc(OC)cc2OC)c2ccc(Cl)cc21, CCN(CC)C(=O)c1cc(S(=O)(=O)Cc2ccccc2)c(N2CCC(c3ccccc3)CC2)cc1N(CC)CCN(C)C, CCCCCCCCCCCO
